# Measurements reported in PubChem BioAssay (NCATS).
# Results filed as inconclusive are left out. Calls of active or inactive are those of the source. Unless noted, calls follow the shape of the dose curve; as a rule, active = well fitted inhibition curve with a large enough effect; inconclusive = small, poorly fitted or top-dose-only effect; inactive = flat fitted curve, though single readings scatter.
# Tests used:
# [1] = qHTS for identification of novel therapeutic agents for treatment of microphthalmiaassociated transcription factor (MiT) renal cell carcinoma (RCC) (AID 1963991; calls by dose curve); settings: CellTiter-Glo, 48 h; for z-score: stronger effect = lower value
# How it was run: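 Three TFE3-fusion RCC cell lines (UOK109, UOK124, UOK145), 500 cells/well, were exposed to the 1912-compound MIPE 4.0 library for 48 hours at 37 C. Viability was read by CellTiter-Glo luminescence, normalised to DMSO (100%) and empty wells (0%), with 11-concentration curve fits.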
# [2] = qHTS profiling for inhibitors of Plasmodium falciparum proliferation (AID 504749); also: nearly all actives have a fitted effect of over 60% in size;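 as to activity, negative = inhibition: 0% = DMSO vehicle and full inhibition = artemisinin control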; settings: P. falciparum in erythrocytes, SYBR Green DNA, 72 h, at 28.7 µM (top of the series)
# How it was run: (§1)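 P. falciparum-infected erythrocytes (0.3% parasitemia, 2.5% hematocrit final) were exposed to compounds for 72 h at 37 C in 5% CO2, then lysed with SYBR Green buffer overnight at room temperature; parasite DNA fluorescence was normalized to artemisinin and DMSO controls.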
# 3D7 = test: as above; settings: P. falciparum in erythrocytes, SYBR Green DNA, 72 h; series mostly up to 28.7 µM
# How it was run: as §1
# 7G8 = test: as above; settings: P. falciparum in erythrocytes, SYBR Green DNA, 72 h; series mostly up to 28.7 µM
# How it was run: as §1
# AA1029 = test: as above; settings: P. falciparum in erythrocytes, SYBR Green DNA, 72 h; series mostly up to 28.7 µM
# How it was run: as §1
# AS120 = test: as above; settings: P. falciparum in erythrocytes, SYBR Green DNA, 72 h; series mostly up to 28.7 µM
# How it was run: as §1
# ATS189 = test: as above; settings: P. falciparum in erythrocytes, SYBR Green DNA, 72 h; series mostly up to 28.7 µM
# How it was run: as §1
# ATS95 = test: as above; settings: P. falciparum in erythrocytes, SYBR Green DNA, 72 h; series mostly up to 28.7 µM
# How it was run: as §1
# C2A = test: as above; settings: P. falciparum in erythrocytes, SYBR Green DNA, 72 h; series mostly up to 28.7 µM
# How it was run: as §1
# CP185 = test: as above; settings: P. falciparum in erythrocytes, SYBR Green DNA, 72 h; series mostly up to 28.7 µM
# How it was run: as §1
# CP191 = test: as above; settings: P. falciparum in erythrocytes, SYBR Green DNA, 72 h; series mostly up to 28.7 µM
# How it was run: as §1
# CP192 = test: as above; settings: P. falciparum in erythrocytes, SYBR Green DNA, 72 h; series mostly up to 28.7 µM
# How it was run: as §1
# CP194 = test: as above; settings: P. falciparum in erythrocytes, SYBR Green DNA, 72 h; series mostly up to 28.7 µM
# How it was run: as §1
# CP201 = test: as above; settings: P. falciparum in erythrocytes, SYBR Green DNA, 72 h; series mostly up to 28.7 µM
# How it was run: as §1
# CP211 = test: as above; settings: P. falciparum in erythrocytes, SYBR Green DNA, 72 h; series mostly up to 28.7 µM
# How it was run: as §1
# CP215 = test: as above; settings: P. falciparum in erythrocytes, SYBR Green DNA, 72 h; series mostly up to 28.7 µM
# How it was run: as §1
# CP217 = test: as above; settings: P. falciparum in erythrocytes, SYBR Green DNA, 72 h; series mostly up to 28.7 µM
# How it was run: as §1
# CP237 = test: as above; settings: P. falciparum in erythrocytes, SYBR Green DNA, 72 h; series mostly up to 28.7 µM
# How it was run: as §1
# [3] = TFE3-RCC UOK109 viability, measured here: UOK109 Z-AUC
# [4] = TFE3-RCC viability, measured here: UOK124 Z-AUC
# [5] = TFE3-RCC viability, measured here: UOK145 Z-AUC
# Potency is read from the fitted curve at half-maximal effect.
structure (smiles),measurement,setting,value
COc1ccc(C=CC(=O)Nc2ccccc2C(=O)O)cc1OC,z-score,[1]; [3],0.299
same,z-score,[1]; [4],1.48
same,z-score,[1]; [5],-0.0429
CCCCCOC(=O)Nc1nc(=O)n([C@@H]2O[C@H](C)[C@@H](O)C2O)cc1F (stereo not given in full),z-score,[1]; [3],0.259
same,z-score,[1]; [4],0.348
same,z-score,[1]; [5],0.317
CN(CC=CC#CC(C)(C)C)Cc1cccc2ccccc12,z-score,[1]; [3],0.358
same,z-score,[1]; [4],0.58
same,z-score,[1]; [5],2.39
C[C@@H]1CCO[C@H]2Cn3cc(C(=O)NCc4ccc(F)cc4F)c(=O)c(O)c3C(=O)N12,z-score,[1]; [3],0.807
same,z-score,[1]; [4],0.941
same,z-score,[1]; [5],1.66
O=C(O)C1=CO[C@@H](O[C@@H]2O[C@H](CO)[C@H](O)[C@H](O)[C@H]2O)[C@@H]2C(CO)=CC[C@H]12,z-score,[1]; [3],0.598
same,z-score,[1]; [4],0.803
same,z-score,[1]; [5],0.387
CO[C@H]1O[C@@H]2O[C@@]3(C)CC[C@@H]4[C@@H](C)CC[C@@H]([C@H]1C)[C@@]24OO3,z-score,[1]; [3],1.01
same,z-score,[1]; [4],0.926
same,z-score,[1]; [5],0.763
C[C@]12CCC3=C4CCC(=O)C=C4CC[C@@H]3[C@H]1CC[C@@]2(O)CC#N,z-score,[1]; [3],0.693
same,z-score,[1]; [4],0.709
same,z-score,[1]; [5],-0.023
CC(=O)OCC(=O)[C@@]12OC(C)(C)O[C@H]1C[C@H]1[C@@H]3C[C@H](F)C4=CC(=O)C=C[C@]4(C)[C@@]3(F)[C@@H](O)C[C@@]12C,z-score,[1]; [3],0.123
same,z-score,[1]; [4],0.68
same,z-score,[1]; [5],0.0965
CN(C)c1nc(Cc2ccc(NC(=O)c3ccc(C(F)(F)F)cc3)cc2)nc(N(C)C)c1CC(=O)O,z-score,[1]; [3],0.568
same,z-score,[1]; [4],0.491
same,z-score,[1]; [5],0.741
CC1(C)[C@H]2CC[C@]3(C)[C@@H](C(=O)C=C4[C@@H]5C[C@@](C)(C(=O)O)CC[C@]5(C)CC[C@]43C)[C@@]2(C)CC[C@@H]1O,z-score,[1]; [3],0.727
same,z-score,[1]; [4],0.724
same,z-score,[1]; [5],0.985
CC[C@H]1OC(=O)[C@H](C)[C@@H](O[C@H]2C[C@@](C)(OC)[C@@H](O)[C@H](C)O2)[C@H](C)[C@@H](O[C@@H]2O[C@H](C)C[C@H](N(C)C)[C@H]2O)[C@](C)(O)C[C@H](C)C(=NOCOCCOC)[C@H](C)[C@@H](O)[C@]1(C)O,z-score,[1]; [3],1.24
same,z-score,[1]; [4],-0.315
same,z-score,[1]; [5],0.696
CO[C@H]1/C=C\O[C@@]2(C)Oc3c(C)c(O)c4c(O)c(c5c(nc6cc(C)ccn65)c4c3C2=O)NC(=O)C(C)=CC=C[C@H](C)[C@H](O)[C@@H](C)[C@@H](O)[C@@H](C)[C@H](OC(C)=O)[C@H]1C,z-score,[1]; [3],0.788
same,z-score,[1]; [4],1.17
same,z-score,[1]; [5],0.817
FC(F)(F)c1ccc(C=Cc2nc(COc3ccc(CCCCn4ccnn4)cc3)co2)cc1,Potency,"[1]; TFE3-RCC UOK109 viability, active = Z-AUC below -0.8 in all three lines",0.00296 µM (active)
same,z-score,[1]; [3],-2.19
same,z-score,[1]; [4],-1.14
same,z-score,[1]; [5],-1.58
CN1CC(=O)N2C(Cc3c([nH]c4ccccc34)[C@H]2c2ccc3c(c2)OCO3)C1=O (stereo not given in full),"activity, negative = inhibition",[2]; parasite line A,3.25% (inactive)
same,"activity, negative = inhibition",[2]; parasite line B,5.31% (inactive)
same,Potency,3D7,inactive
same,Potency,7G8,10 µM (active)
same,Potency,AA1029,inactive
same,Potency,AS120,inactive
same,Potency,ATS189,inactive
same,Potency,ATS95,inactive
same,Potency,C2A,inactive
same,outcome,CP185,inactive
same,outcome,CP191,inactive
same,Potency,CP192,inactive
same,Potency,CP194,inactive
same,Potency,CP201,inactive
same,Potency,CP211,inactive
same,Potency,CP215,inactive
same,Potency,CP217,inactive
same,Potency,CP237,inactive
COc1cc2c(cc1OC)[C@@H]1Cc3ccc(OC)c(OC)c3CN1CC2,z-score,[1]; [3],0.652
same,z-score,[1]; [4],0.474
same,z-score,[1]; [5],0.612
CCNC(=O)[C@H]1O[C@@H](n2cnc3c(N)nc(NCCc4ccc(CCC(=O)O)cc4)nc32)[C@H](O)[C@H]1O,z-score,[1]; [3],0.882
same,z-score,[1]; [4],0.527
same,z-score,[1]; [5],0.68
CCNC(=O)CCCC=CC[C@@H]1[C@H](C=CC(O)CCc2ccccc2)[C@@H](O)C[C@@H]1O (stereo not given in full),z-score,[1]; [3],1.02
same,z-score,[1]; [4],0.311
same,z-score,[1]; [5],1.41
CCC=CC[C@H]1C(=O)CC[C@@H]1CC(=O)OC,z-score,[1]; [3],-0.107
same,z-score,[1]; [4],0.558
same,z-score,[1]; [5],0.356
O=c1[nH]c(=O)n([C@H]2C[C@@H](O)[C@@H](CO)O2)cc1I,z-score,[1]; [3],0.108
same,z-score,[1]; [4],0.166
same,z-score,[1]; [5],0.313
CC[C@H](C)C(=O)O[C@H]1C[C@H](O)C=C2C=C[C@H](C)[C@H](CC[C@@H](O)C[C@@H](O)CC(=O)O)[C@H]21,z-score,[1]; [3],0.594
same,z-score,[1]; [4],0.809
same,z-score,[1]; [5],0.248
CNC1[C@H](O)C(O[C@@H]2C(O)C(O[C@H]3O[C@H]([C@@H](C)NC)CC[C@H]3N)[C@@H](N)C[C@H]2N)OC[C@]1(C)O (stereo not given in full),z-score,[1]; [3],0.654
same,z-score,[1]; [4],0.386
same,z-score,[1]; [5],0.886
O=C1C(CCC(O)c2ccc(F)cc2)C(c2ccc(O)cc2)N1c1ccc(F)cc1 (stereo not given),"activity, negative = inhibition",[2]; parasite line A,3.97% (inactive)
same,"activity, negative = inhibition",[2]; parasite line B,8.1% (inactive)
same,Potency,3D7,inactive
same,Potency,7G8,inactive
same,Potency,AA1029,inactive
same,Potency,AS120,inactive
same,Potency,ATS189,inactive
same,Potency,ATS95,inactive
same,Potency,C2A,inactive
same,outcome,CP185,inactive
same,outcome,CP191,inactive
same,Potency,CP192,inactive
same,Potency,CP194,inactive
same,Potency,CP201,inactive
same,Potency,CP211,inactive
same,Potency,CP215,inactive
same,Potency,CP217,inactive
same,Potency,CP237,inactive
CC(C)CN(C[C@@H](O)[C@H](Cc1ccccc1)NC(=O)O[C@H]1CO[C@H]2OCC[C@H]21)S(=O)(=O)c1ccc(N)cc1,"activity, negative = inhibition",[2]; parasite line A,1% (inactive)
same,"activity, negative = inhibition",[2]; parasite line B,-15.6% (inactive)
same,Potency,3D7,inactive
same,Potency,7G8,12.6 µM (active)
same,Potency,AA1029,inactive
same,Potency,AS120,inactive
same,Potency,ATS189,inactive
same,Potency,ATS95,inactive
same,Potency,C2A,inactive
same,outcome,CP185,inactive
same,outcome,CP191,inactive
same,Potency,CP192,inactive
same,Potency,CP194,inactive
same,Potency,CP201,inactive
same,Potency,CP211,inactive
same,Potency,CP215,inactive
same,Potency,CP217,inactive
same,Potency,CP237,inactive
